Screening results (PubChem)
Most compounds without a hit are left out; they make up all but 11% or so of the library.
Gal4-VP16 FLuc = counter-screen for ROR gamma inhibitors: Gal4-VP16 reporter | Drosophila S2 Gal4-VP16 UAS-luciferase, luminescence, 20 h | Potency, µM (series often up to 53.6 µM), for the others: at the top dose activity, negative = inhibition, hits mostly inhibitors | actives 3.5% (n = 310,000);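 also: Gal4-VP16 expression switched on by copper sulfate through the metallothionein promoter; potency is read from the fitted curve at half-maximal effect; % is scaled to controls: 0 for no effect and ±100 for the full control effect; nearly all actives have a fitted effect of over 50% in size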
RORg inh = ROR gamma (mouse) transcription inhibition; P51450; Drosophila S2 Gal4-RORgamma UAS-luciferase reporter, 20 h; Potency, µM (series often up to 53.6 µM), for inactives: at the highest dose activity change, negative = inhibition, actives largely listed as inhibitors; actives 5.4% (n = 310,000); AID 2551; also: potency is read from the fitted curve at half-maximal effect; % is scaled to controls: 0 for no effect and ±100 for the full control effect; nearly all actives have a fitted effect of over 60% in size
Target sequence (P51450 whole entry, looked up, the tested form may be a part): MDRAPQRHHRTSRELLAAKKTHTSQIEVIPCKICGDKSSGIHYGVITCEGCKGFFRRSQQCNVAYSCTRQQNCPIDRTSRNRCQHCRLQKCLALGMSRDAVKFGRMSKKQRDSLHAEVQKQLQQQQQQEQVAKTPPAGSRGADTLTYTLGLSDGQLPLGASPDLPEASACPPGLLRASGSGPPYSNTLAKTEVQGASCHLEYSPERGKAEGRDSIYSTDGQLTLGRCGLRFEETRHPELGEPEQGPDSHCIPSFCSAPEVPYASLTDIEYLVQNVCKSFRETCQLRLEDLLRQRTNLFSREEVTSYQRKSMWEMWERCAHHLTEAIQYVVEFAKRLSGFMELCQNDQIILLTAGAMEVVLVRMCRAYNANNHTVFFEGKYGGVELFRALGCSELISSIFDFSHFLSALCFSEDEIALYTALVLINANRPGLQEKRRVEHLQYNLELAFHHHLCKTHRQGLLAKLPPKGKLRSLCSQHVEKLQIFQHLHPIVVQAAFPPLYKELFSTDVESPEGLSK
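A Gal4/UAS one-hybrid system in insect cells: metallothionein-promoter Gal4–ROR gamma fusion plus Photinus luciferase reporter. Copper sulfate 700 uM final, 20 hr ambient incubation, luminescent detection after 10 min with reagent.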
IL1B secr inh = inhibitors of inflammasome signaling (IL-1 beta secretion); THP-1 LPS/ATP IL-1B secretion, AlphaLISA, 16 h; hits give low values; activity change, % at 57.5 µM; actives 4.7% (n = 360,000); in the data active = activity change below about -50%; inconclusive = mostly about -30% to -49%; also: % is scaled to controls: 0 for no effect and ±100 for the full control effect
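THP-1 cells pretreated 1 hr with compounds (up to 57.5 uM final), then stimulated with LPS (250 ng/mL final) plus ATP (1.25 mM final); secreted IL-1B measured by AlphaLISA after 16 hr, decreased signal indicating inhibition.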
SW480 rerep = DNA re-replication induction in SW480 cells. SW480 DNA re-replication, Hoechst DNA content imaging, 48 h. AID 624297. Potency, µM (doses to about 46.1 µM), inactives show at the highest dose re-replication activation, usual class: activators. actives 1.8% (n = 340,000); also: potency is read from the fitted curve at half-maximal effect; % of control where 0% means no effect; nearly all actives have a fitted effect of over 55% in size
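250 cells/well; 23 nL cpd via pin tool; 48 hr, 37 C, 5% CO2; Hoechst 40 min; imager read of total nuclear intensity, ex 405/em 500-530 nm.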
MCF10A rereplic = inducers of DNA re-replication in MCF 10A breast cells | Potency, µM (top dose mostly 46.1 µM), for the others: at the top dose activity, positive = re-replication, actives largely listed as activators | actives 2.9% (n = 350,000) | MCF 10A DNA re-replication, Hoechst nuclear intensity, 48 h; also: potency is read from the fitted curve at half-maximal effect; % of control where 0% means no effect; nearly all actives have a fitted effect of over 50% in size
An asterisk follows results filed as active; ? = inconclusive; nt = not tested or not shown; [ ] = dose if it differs, or a comment. Unless noted, calls follow the shape of the dose curve; as a rule, active = well fitted curve in the direction sought with a large enough effect; inconclusive = small, poorly fitted or top-dose-only effect, or another doubt; inactive = no such curve, though single readings can be large; an effect the other way counts as inactive or inconclusive.

SMILES	Gal4-VP16 FLuc	RORg inh	IL1B secr inh	SW480 rerep	MCF10A rereplic
Cc1ccc(Cn2c(C(C)Nc3nc(-c4ccc(Cl)c([N+](=O)[O-])c4)cs3)nc3cc(C(F)(F)F)ccc32)cc1 (centres undefined)	nt	nt	-1	0.92µM*	-31%
CCN(CCCCO)c1nc(C)nc2c1c(C)c(C)n2-c1c(C)cc(C)cc1C	?	11µM*	nt	nt	nt
COC(c1ccccc1Br)C(C)/C=C/CCO (centres undefined)	7%[10 µM]	-2%[10 µM]	nt	nt	nt
O=C(N/N=C/c1ccc([N+](=O)[O-])o1)c1ccccc1NS(=O)(=O)c1cccs1	-10%	-22%	-12	?	18µM*
C#CC[N+](C)(C)CC#Cc1ccccc1	5%	2%	-66*	15%	18%
CCOc1ccc(NC(=S)Nc2cccc3cnccc23)cc1	?	18µM*	28	-7%	0%
CCOC(=O)CC1=NN(c2ccccc2)C(=O)/C1=C\c1ccc(OC)cc1OC	8%	-8%	0	?	10µM*
Cc1cc(C)n(CCN(C)Cc2nc(Cc3ccccc3F)no2)n1	?	11µM*	6	-18%	-2%
Cc1cccc(NC(=O)CNC(=O)Cn2ncc(Cl)c(Cl)c2=O)c1C	nt	nt	-100*	8.2µM*	5.2µM*
O=[N+]([O-])c1ccc(Cl)c(CN2CCN(c3ncccn3)CC2)c1	-4%	6%	-17	-6%	1%
CCOC(=O)C1CCN(S(=O)(=O)CCNC(=O)c2ccccc2)CC1	nt	nt	?	?	-3%
COc1ccccc1-c1cc(C(F)(F)F)n2ncc(S(=O)(=O)c3ccccc3)c2n1	-9%	-43%	-6	23µM*	25%
CCN(CC)c1ccc([N+](=O)[O-])cc1C(=O)N1CCOCC1	-15%[10 µM]	25%	-2	-3%	21%
CC(C)(C)c1ccc(/C=N/NC(=S)NC2CCCCC2)cc1	3.2µM*	1.1µM*	-30	?	16µM*
COC(=O)COc1ccc(/C=N/NC(=O)CN(c2ccccc2OC)S(=O)(=O)c2ccccc2)cc1	1%	1%	-96*	?	?
Cc1c(C(=O)NCc2ccc([N+](=O)[O-])cc2)sc(=O)n1Cc1ccc2c(c1)OCO2	nt	nt	-21	nt	nt
O=C(O)Cn1cc(/C=C/[N+](=O)[O-])c2ccccc21	16%	-2%	-11	1%	1%
COc1ccc(C(=O)C2CCCN(Cc3cccn3-c3nccs3)C2)cc1OC (centres undefined)	4%	-21%	-28	4%	4%
CN(C)CCCN(C(=O)c1ccc(S(=O)(=O)N2CCCCCC2)cc1)c1nc2cc3c(cc2s1)OCO3	nt	nt	-12	nt	nt
COc1ccc(O)c(C(=O)c2cc(SCC(=O)O)c3nc4sc5c(c4c(=O)n3c2)CCCC5)c1	3%	10%	2	6%	0%
c1ccc(N=NC2=NN(c3ccccc3)CS2)cc1	nt	nt	-17	nt	nt
COc1ccc(N2C(=NC(=O)CC3CCCCC3)SC3CS(=O)(=O)CC32)cc1 (centres undefined)	15%	-13%	31	0%	1%
CSCCC(C(=O)NC(C)(C)C)n1c(-c2ccc3c(c2)OCO3)nc2ccccc21 (centres undefined)	nt	nt	11	nt	nt
O=C(CN1C(=O)S/C(=C\c2ccc(Cl)cc2)C1=O)NNC(=O)c1ccccc1O	-2%	-5%[10 µM]	-3	3%	14%
N#Cc1ccccc1Cn1cc(/C=C/[N+](=O)[O-])c2ccccc21	20µM*	?	-100*	?	4.1µM*
SMILES	Gal4-VP16 FLuc	RORg inh	IL1B secr inh	SW480 rerep	MCF10A rereplic
CCN(CC)CCn1c(SCC(=O)NCCC2=CCCCC2)nc2c(sc3ccccc32)c1=O	-1%	-16%	-60*	-5%	-1%
O=C(c1ccc(COc2ccc3c(c2)CCC3)o1)N1CCN(c2ccccc2)CC1	nt	nt	-73*	-4%	8%
CCOc1ccc(-c2nc(CS(=O)(=O)CC(=O)NCc3ccc(F)cc3)c(C)o2)cc1	-8%	-28%	-29	1%	-1%
CCOc1ccccc1C(=O)N[C@H](C(=O)OCc1cc(=O)oc2cc(C)ccc12)C(C)C	-16%	22%	-55*	?	21%
CC(C)NC(=O)N1CCC2(CC1)CCN(S(=O)(=O)c1ccccc1)CC2	-8%	0%	nt	nt	nt
COc1ccc(NC(=O)c2cccc(N3C(=O)NC4CC3(C)Oc3ccccc34)c2)cc1 (centres undefined)	-1%	8%	-15	1%	10%
CCCOc1ccc(F)cc1-c1cc(C(=O)Nc2ccc(OC)c(OC)c2)[nH]n1	nt	nt	-68*	nt	nt
CCNC(=O)C1(C)CCN(C(=O)c2c(-c3ccccc3)noc2C)C1 (centres undefined)	nt	nt	27	nt	nt
O=C1CCC[C@@H](C(C(=O)OCc2ccccc2)C(=O)OCc2ccccc2)C1	19%[10 µM]	2%[10 µM]	nt	nt	nt
Fc1ccc(CCNc2ncnc3[nH]ncc23)cc1	nt	nt	1	-4%	2%
NC(=S)N/N=C\c1ccc(-c2cccc(Cl)c2Cl)o1	1.1µM*	0.89µM*	0	0%	?
COc1ccc(COC(=O)C2=C(C)NC(=O)NC2c2ccccc2)cc1 (centres undefined)	5%	?	-3	1%	4%
NC(=S)N/N=C/c1ccc(-c2ccc(Cl)c(Cl)c2)o1	2µM*	2.5µM*	21	4%	?
Cc1cnc(CNc2nc(-c3ccccc3Cl)nc3ccccc23)cn1	-21%	7%	nt	nt	nt
Cc1cc([N+](=O)[O-])ccc1NC(=O)CSc1nncn1-c1cccnc1	-26%	0%	-4	-2%	0%
COc1cccc(OC)c1C(=O)NC(C)C12CC3CC(CC(C3)C1)C2 (centres undefined)	-2%	-17%	14	1%	-9%
Cc1cccc(C2c3[nH]c4ccccc4c3CCN2C(=O)c2nn(C)c(=O)c3ccccc23)n1 (centres undefined)	-22%	20%	-59*	-114%	0%[9.22 µM]
CC(C(=O)N1CCc2ccccc21)N1CCN(c2cccc(C(F)(F)F)c2)CC1 (centres undefined)	16%	?	?	-12%	14%
COc1cc(OC)c2cc(C(=O)N/N=C/c3ccccc3O)[nH]c2c1	5.6µM*	6.3µM*	68	17%	-5%
O=c1oc2ccc(Cl)cc2nc1/C=C(\O)c1cccs1	11µM*	8.9µM*	5	3%	29%
CCN(Cc1ccccc1)C(=O)C1CCN(Cc2sccc2C)CC1	-3%	15%	-2	29µM*	-2%
O=C(N/N=C\c1ccc([N+](=O)[O-])o1)C1COc2ccccc2O1 (centres undefined)	?	-43%	-15	?	?
CN(CCC#N)C(=O)COC(=O)c1c2c(nc3ccccc13)/C(=C/c1ccco1)CC2	-2%	?	-58*	12µM*	?
C=CCNC(=O)c1cc([N+](=O)[O-])cc2c(=O)[nH]c(Nc3ccc(Cl)c(Cl)c3)nc12	1%	-4%	nt	nt	nt
O=C(N/N=C/c1cccs1)c1cc(-c2ccc3ccccc3c2)n[nH]1	5µM*	3.2µM*	?	?	?
CN(C)CCN1CC(O)=C(c2nc3ccccc3s2)C1=N	6%	-16%	-23	3%	18µM*
O=C1C=C(c2ccc3c(c2)OCO3)C[C@@H](c2ccc3c(c2)OCO3)C1	nt	nt	11	-9%	3%
